# Results: PubChem BioAssay
# Several values for one entry are separate records, joined by “and”; a condition that tells them apart may be missing. Equal values may be shown once. Activity calls are given as the source filed them. Unless noted, how the calls were made is not given here.
# Assays:
# [1] = tested on: Aerobactin synthetase IucA (Klebsiella pneumoniae); assay: IucA aerobactin synthetase inhibitors, biochemical, Tocris library, absorbance (AID 1345561); conditions: purified IucA enzyme assay, absorbance (OD) read-out; stronger effect = lower value;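 tested at 8 µM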;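 further: 100% = enzyme without compound and 0% = no enzyme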
# [2] = sensitizers of A549 cells to miR-34 induction, primary screen, imaging, A549 dox-inducible miR-34, nuclei and caspase counts (AID 1347080;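 active means compounds whose cell count with miR-34 switched on is under 0.7 times the count with it off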); conditions: A549 miR-34 inducible, Hoechst nuclei count, 48 h
# [3] = viability rescue of complex I mutant cybrids, primary screen, cell-based, galactose medium, ATP luminescence (AID 1645843;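 active means z-score of at least 1.8 in each of two replicates, scored against plate mean and spread of sample wells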;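 further: positive z means more ATP and so rescue of galactose-driven cybrid death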); conditions: complex I mutant cybrid cells, 72 h, stronger effect = higher value
# [4] = tested on: Hepatitis C virus NS3 helicase; assay: HCV NS3 helicase inhibitors, primary screen, biochemical, fluorescence polarization, LOPAC1280 library (AID 687035; in the data active means inhibition above about 37%); conditions: Purified HCV NS3 helicase, Cy5-dT15 ssDNA binding fluorescence polarization; stronger effect = higher value; concentration not given here
# [5] = Cy5 fluorescence quenching or enhancement artefacts, artefact control for HCV NS3 helicase inhibitor project, biochemical, LOPAC1280 (AID 687037); conditions: Cy5-DNA-NS3h complex fluorescence interference counterscreen
# [6] = liver-stage malaria parasite growth inhibition, primary screen, cell-based, HepG2, luciferase luminescence, HepG2 viability (AID 624349; in the data active means parasite load remaining mostly below about 12%, no sharp cut-off; inactive means mostly above about 10%;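 further: 100% = mean of DMSO negative control wells on the same plate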); conditions: P. berghei liver stage in HepG2, luciferase luminescence, concentration not given here; parasite load remaining: stronger effect = lower value; viability: measured here: HepG2 viability without parasites
# [7] = circadian clock period modulators, cell-based, LOPAC library, luminescence reporter (AID 2774); conditions: circadian reporter cells, at 7 µM, actives lie on both sides;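 further: values are relative to mean of DMSO wells on each plate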
# [8] = measured here: relative caspase fold change +Dox/-Dox
# [9] = measured here: total cells with miR-34 induction, stronger effect = lower value
# [10] = measured here: total cells without miR-34 induction
# [11] = stronger effect = lower value, cell number ratio, induced over uninduced
SMILES,remaining activity [1],fold change ([2]; stronger effect = lower value),"fold change [2, 8]","cell count [2, 9]","cell count [2, 10]",z-score [3],"fold change [2, 11]",inhibition [4],fluorescence ratio (interference) [5],parasite load remaining [6],viability [6] [%],period change [7]
c1ccc(CC(c2ccccc2)N2CCCCC2)cc1 (stereo not given),103% (inactive),0.958 (inactive),0.814,9440,9860,-0.99 (inactive),–,–,–,–,–,–
CCCOc1ccc2[nH]cc(C3=CCNCC3)c2n1,119% (inactive),–,0.876,9040,9210,-0.37 (inactive),0.982 (inactive),–,–,–,–,–
COc1ccc2c(c1)c(CCN1CCOCC1)c(C)n2C(=O)c1cccc(Cl)c1Cl,101% (inactive),–,1.25,6500,7100,-0.005 (inactive),0.915 (inactive),-1% (inactive),1.1 (inactive),–,–,–
CN1Cc2ccccc2[C@@H]2c3cccc4[nH]cc(c34)C[C@H]21,114% (inactive),–,0.677,4560,4870,-0.7 (inactive),0.936 (inactive),–,–,–,–,–
C=C(C)[C@@H]1CCC(C)=C[C@H]1c1c(OC)cc(C)cc1OC,106% (inactive),–,0.715 and 0.958,5230 and 8980,5540 and 9700,-0.105 (inactive),0.943 (inactive) and 0.926 (inactive),–,–,–,–,–
O=C1NC(=O)c2c1c1c3ccccc3[nH]c1c1[nH]c3ccccc3c21,93.4% (inactive),0.78 (inactive),1.58,3660,4680,-0.6 (inactive),–,–,–,79.1% (inactive),159,–
CCC[C@@H]1CC2=CC(=O)CC[C@]2(C)[C@H]2CC[C@@]3(C)[C@@H](CC[C@@]3(O)CCC(=O)O)[C@H]12,116% (inactive),–,0.977,7340,7920,0.06 (inactive),0.926 (inactive),–,–,–,–,–
C(=C\c1ccccc1)/CN1CCN(CCOC(c2ccccc2)c2ccccc2)CC1,119% (inactive),–,0.604,5420,5780,-1.21 (inactive),0.938 (inactive),–,–,–,–,–
Cc1nnc2ccc(-c3cccc(C(F)(F)F)c3)nn12,126% (inactive),0.912 (inactive),0.497,9060,9940,0.155 (inactive),–,–,–,–,–,–
Cc1ccc2c(c1)C1(CCN(CCc3nc(-c4ccccc4)oc3C)CC1)OC(=O)N2,95% (inactive),–,1.87,5420,5610,-0.635 (inactive),0.966 (inactive),–,–,–,–,–
COC1CCC2NC(C(=O)c3ccccc3)CC2C1 (stereo not given),86.6% (inactive),–,0.708,1500,1320,0.23 (inactive),1.14 (inactive),–,–,–,–,–
O=Cc1cn(Cc2ccc(Cl)cc2)c2ccccc12,119% (inactive),–,1.34,4020,4470,-0.645 (inactive),0.901 (inactive),–,–,–,–,–
CCN(CC)CCO[C@H]1CC[C@@]2(C)C(=CC[C@@H]3[C@@H]2CC[C@]2(C)C(=O)CC[C@@H]32)C1,113% (inactive),–,0.558 and 0.739,5320 and 6330,5930 and 7220,-0.79 (inactive),0.896 (inactive) and 0.878 (inactive),–,–,–,–,–
c1ccc(C2CNCc3ccccc32)cc1 (stereo not given),117% (inactive),–,0.998,8070,8500,-0.455 (inactive),0.949 (inactive),–,–,–,–,–
O=C(CCCN1CCC2(CC1)C(=O)N(Cc1cccc(F)c1)CN2c1ccccc1)c1ccc(F)cc1,109% (inactive),–,1,1590,1250,-1.2 (inactive),1.27 (inactive),–,–,–,–,–
N[C@]1(C(=O)O)CC[C@@H](C(=O)O)C1 (racemic),103% (inactive),–,0.73,7990,8230,0.095 (inactive),0.971 (inactive),–,–,–,–,–
CC(C)CC(N)C1(c2ccc(Cl)cc2)CCC1 (stereo not given),120% (inactive),1.01 (inactive),1.15,7820,7770,-0.615 (inactive),–,–,–,–,–,–
Cc1ccc2c(c1)Cc1c(C(=O)NN3CCCCC3)nn(-c3ccc(Cl)cc3Cl)c1-2,102% (inactive),–,1.23,5690,6240,-0.67 (inactive),0.912 (inactive),–,–,–,–,–
C[C@H](NC[C@H](O)CP(=O)(O)CC1CCCCC1)c1ccc(Cl)c(Cl)c1,121% (inactive),–,0.73,10100,10400,0.2 (inactive),0.971 (inactive),–,–,–,–,–
CN1CCN(c2ccc3ccccc3n2)CC1,109% (inactive),–,0.813,8930,9670,-0.58 (inactive),0.923 (inactive),–,–,–,–,-0.045 h (inactive)
